About 510 (0.14%) of roughly 360,000 compounds were called active.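 Rule for the calls: active = mean normalized replicate activity at least 40 and at least half of replicates scoring 40 or more; inconclusive = only one of the two criteria met; inactive = mean below 40 and under half of replicates reaching 40.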 The entries come from a sample that favours actives as a whole.
Target: DNA repair and recombination protein RAD54-like (Homo sapiens) (UniProt Q92698)
Test: inhibitors of human RAD54 branch migration, primary screen, biochemical, fluorescence, single point (AID 602329);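 note: 0% = median of neutral control wells and 100% = median of positive control wells; inhibitors cause a drop in the FAM fluorescence signal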
Conditions: RAD54 Holliday junction branch migration, FAM/BHQ fluorescence; at 10.4 µM; active compounds read high

DNA repair and recombination protein RAD54-like (Homo sapiens), sequence (Q92698 whole entry, looked up): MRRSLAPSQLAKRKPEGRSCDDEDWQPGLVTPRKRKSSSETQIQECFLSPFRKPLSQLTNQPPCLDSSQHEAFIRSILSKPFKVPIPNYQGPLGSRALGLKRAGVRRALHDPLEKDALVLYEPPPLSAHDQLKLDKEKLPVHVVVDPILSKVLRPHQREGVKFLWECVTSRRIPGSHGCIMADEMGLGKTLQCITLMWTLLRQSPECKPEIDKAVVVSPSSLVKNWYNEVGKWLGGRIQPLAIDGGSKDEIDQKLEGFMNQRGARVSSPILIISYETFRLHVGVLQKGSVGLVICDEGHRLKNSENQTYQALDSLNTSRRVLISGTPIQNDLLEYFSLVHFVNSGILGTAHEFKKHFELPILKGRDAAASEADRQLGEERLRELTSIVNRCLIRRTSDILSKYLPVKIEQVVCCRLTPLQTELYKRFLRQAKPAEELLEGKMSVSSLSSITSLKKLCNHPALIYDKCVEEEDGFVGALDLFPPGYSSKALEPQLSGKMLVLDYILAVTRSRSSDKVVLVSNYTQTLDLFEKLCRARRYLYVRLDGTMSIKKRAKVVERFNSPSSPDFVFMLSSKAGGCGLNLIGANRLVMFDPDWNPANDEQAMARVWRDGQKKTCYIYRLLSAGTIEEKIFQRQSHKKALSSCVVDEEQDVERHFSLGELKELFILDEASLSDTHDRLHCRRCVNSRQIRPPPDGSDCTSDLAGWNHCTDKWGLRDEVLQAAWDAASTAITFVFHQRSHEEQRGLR

inhibition, inactive:
COCC(=O)Nc1ccc2c(c1)[C@@H]1C[C@@H](CC(=O)N3CCN(C)CC3)O[C@H](CO)[C@@H]1O2 7.82%
COc1cccc(-c2ccc3n(c2=O)C[C@@H]2[C@@H](CO)[C@H](C(=O)N4CCCCC4)N[C@H]32)c1 -5.16%
Cc1ccc(-n2c(=O)c(C#N)cc3c(=O)n4ccccc4nc32)cc1C -1.05%
C[C@@H]1CN([C@@H](C)CO)C(=O)c2cc(NC(=O)Nc3ccc(C(F)(F)F)cc3)ccc2O[C@@H](C)CCCCO[C@H]1CN(C)C(=O)c1ccccc1 -3.03%
C[C@@H]1CN([C@@H](C)CO)C(=O)c2cc(-c3ccncc3)cnc2O[C@@H]1CN(C)C(=O)C1CCCCC1 -1.52%
CNC(=O)C[C@H]1CC[C@H]2[C@@H](COc3ccc(NC(=O)c4cccc(OC)c4)cc3C(=O)N2C)O1 7.1%
Cc1ccc(S(=O)(=O)Nc2ccc3c(c2)C(=O)N([C@@H](C)CO)C[C@H](C)[C@@H](CN(C)C(=O)Nc2ccc(F)cc2)OCCCC[C@H](C)O3)cc1 8.58%
C/C=C/c1cnc2c(c1)C(=O)N([C@@H](C)CO)C[C@H](C)[C@H](CN(C)C(=O)CN1CCOCC1)O2 2.37%
CO[C@@H](CN(C)C(=O)c1ccc2c(c1)OCO2)[C@@H](C)CN([C@H](C)CO)S(=O)(=O)c1ccccc1 2.31%
CN1C[C@@H](CO)O[C@@H](n2cnc3c(N4CCN(CCO)CC4)ncnc32)C1 -0.96%
C[C@H](O)C#Cc1cnc2c(c1)C(=O)N([C@H](C)CO)C[C@@H](C)[C@@H](CN(C)C(=O)Nc1ccc(C(F)(F)F)cc1)O2 -3.33%
O=C(C1CCC1)N1CC[C@H]2[C@H](CO)Nc3ccc(-c4cccc(F)c4)cc3[C@H]21 2.5%
O=C(Nc1cc(F)ccc1F)N1C[C@H]2[C@@H](c3ccccc31)[C@@H](CO)N2C(=O)c1ccccc1 8.71%
COc1ccc(S(=O)(=O)Nc2ccc3c(c2)C(=O)N([C@@H](C)CO)C[C@@H](C)[C@@H](CN(C)S(C)(=O)=O)O3)cc1 -4.67%
CO[C@@H](CN(C)S(=O)(=O)c1cccc(Cl)c1)[C@H](C)CN([C@H](C)CO)S(=O)(=O)c1cccc(Cl)c1 1.71%
C[C@@H]1CN([C@@H](C)CO)C(=O)Cc2cc(NC(=O)Nc3ccc4c(c3)OCO4)ccc2O[C@@H]1CN(C)S(=O)(=O)c1ccc(Cl)cc1 1.58%
CO[C@@H]1CN(C)C(=O)c2cc(NS(=O)(=O)c3ccc(Cl)cc3)ccc2OC[C@H](C)NC[C@@H]1C -8.54%
C[C@@H]1CN([C@@H](C)CO)C(=O)c2cc(-c3ccc(C#N)cc3)cnc2O[C@H]1CN(C)C(=O)CN(C)C 5.52%
COc1ccc(C(=O)Nc2ccc3c(c2)OC[C@H](C)N(C(C)=O)C[C@@H](C)[C@H](OC)CN(C)C3=O)cc1 -4.9%
O=C(C[C@@H]1C[C@@H]2c3cc(NC(=O)Cc4ccncc4)ccc3O[C@@H]2[C@H](CO)O1)NCc1cccc(F)c1 -0.719%
CCCNC(=O)N(C)C[C@H]1Oc2ncc(-c3ccc(C(=O)N(C)C)cc3)cc2C(=O)N([C@@H](C)CO)C[C@@H]1C -0.543%
C/C=C/c1ccc([C@@H]2[C@@H](CO)N(C(=O)CC)[C@H]2CN(C)C(=O)C2CC2)cc1 -7.87%
COc1ccc(-c2ccc3c(c2)[C@H]2[C@H](CCN2C(=O)c2ccc4c(c2)OCO4)[C@@H](CO)N3)cc1 -2.22%
CO[C@@H]1CN(C)C(=O)c2cc(NC(=O)C3CCOCC3)ccc2OC[C@@H](C)NC[C@@H]1C 8.52%
Cn1cnc(S(=O)(=O)N2C[C@H](O)COC[C@@H]3O[C@H](CC(=O)NCc4cccc(F)c4)CC[C@H]32)c1 7.2%
CN1c2ccc(-c3cccc(C#N)c3)cc2[C@@H]2[C@@H](CCN2C(=O)NC2CCCCC2)[C@@H]1CO -3.76%
CN1c2ccc(-c3ccc(F)cc3)cc2[C@@H]2[C@@H](CCN2S(=O)(=O)c2ccc(F)cc2)[C@@H]1CO -1.5%
C[C@H](CO)N1C[C@H](C)[C@H](CN(C)S(=O)(=O)c2cccs2)Oc2c(NS(=O)(=O)c3ccc(Cl)cc3)cccc2C1=O 3.72%
Clc1ccc2nc(-c3ccccc3)nc(C(Cl)Cl)c2c1 -6.9%
COc1ccc(CCNC(=O)c2ccc3c(c2)NC(=O)C(N2CCOCC2)S3)cc1OC (configuration not stated) -1.36%
C[C@@H]1CN([C@@H](C)CO)C(=O)c2cc(C#Cc3ccncc3)cnc2O[C@@H]1CN(C)C(=O)CN(C)C 0.163%
C[C@H]1CN([C@@H](C)CO)C(=O)c2cc(NC(=O)C3CC3)ccc2O[C@@H]1CN(C)S(=O)(=O)c1cn(C)cn1 -0.446%
CO[C@H]1CC[C@@H]2CCOc3c(C#N)cccc3C(=O)N(C)CCCC(=O)N(C)C[C@@H]1O2 -6.75%
CN(C)C(=O)C[C@@H]1C[C@@H]2c3cc(NC(=O)NC4CCCCC4)ccc3O[C@@H]2[C@H](CO)O1 -2.4%
CC(=O)N(C)C[C@H]1Oc2cc(C#Cc3ccccc3F)ccc2S(=O)(=O)N([C@H](C)CO)C[C@@H]1C 2%
CCC(=O)N1C[C@@H](C)[C@@H](OC)CN(C)C(=O)c2ccc(NC(=O)c3ccccc3)cc2OC[C@H]1C -5.42%
C#CCOCCOCCOCCNc1nc(N2CCN(C(=O)[C@H](CCCCN)n3cc([C@@H](N)C(C)CC)nn3)CC2)nc(N2CCN(C(=O)[C@H](Cc3ccc(O)cc3)n3cc([C@@H](N)C(C)CC)nn3)CC2)n1 (some centres not stated) -6.01%
O=c1oc2c(CN3CCCCC3)c(O)ccc2c2c1CCCCC2 3.11%
Cc1cc(C(=O)Nc2cccc3c2O[C@@H](CN(C)C(=O)Nc2ccc4c(c2)OCO4)[C@H](C)CN([C@@H](C)CO)C3=O)n(C)n1 14.9%
C[C@@H]1CN([C@@H](C)CO)C(=O)Cc2cc(NC(=O)Nc3ccc(C(F)(F)F)cc3)ccc2O[C@H]1CN(C)C(=O)Nc1ccc(F)cc1 0.667%
C[C@@H]1CN([C@H](C)CO)C(=O)c2cc(NC(=O)CCCN(C)C)ccc2O[C@H]1CN(C)S(=O)(=O)c1ccc(Cl)cc1 3.22%
O=C(C[C@@H]1C=C[C@@H](NC(=O)Nc2cccc(F)c2)[C@H](CO)O1)NCC1CCCCC1 -1.32%
CC(C)NC(=O)Nc1ccc2c(c1)C(=O)N(C)[C@H]1CC[C@H](CC(=O)NCc3ccc(F)cc3)O[C@H]1CO2 7.11%
CC(C)NC(=O)N(C)C[C@H]1Oc2ncc(-c3ccccc3F)cc2C(=O)N([C@@H](C)CO)C[C@@H]1C -5.71%
COc1cccc(NC(=O)Nc2ccc3c(c2)C(=O)N(C)C[C@@H](OC)[C@H](C)CN(CC2CC2)[C@H](C)CO3)c1 8.71%
CN1CCC[C@@H]1CCO[C@](C)(c1ccccc1)c1ccc(Cl)cc1 11.3%
COCC(=O)Nc1ccc2c(c1)C(=O)N(C)C[C@@H](OC)[C@H](C)CN(C(=O)CC1CC1)[C@H](C)CO2 3.23%
CCC(=O)N1C[C@H](C)[C@H](OC)CN(C)C(=O)c2ccc(NC(=O)c3cnccn3)cc2OC[C@@H]1C -7.7%
Cc1noc(C)c1NC(=O)Nc1ccc2c(c1)C(=O)N([C@H](C)CO)C[C@@H](C)[C@@H](CN(C)C(=O)NC(C)C)O2 8.07%
COc1cccc(C(=O)Nc2ccc3c(c2)C(=O)N(C)[C@@H]2CC[C@@H](CC(=O)NCCCN4CCOCC4)O[C@@H]2CO3)c1 8.84%
CN1CCN(C(=O)C[C@H]2C[C@H]3c4cc(NC(=O)C5CCC5)ccc4O[C@H]3[C@H](CO)O2)CC1 6.76%
Cc1cccc2c1-c1sc(C(=O)NCCCN3CCc4ccccc4C3)cc1CO2 22%
C[C@H](CO)N1C[C@H](C)[C@H](CN(C)C)Oc2ncc(-c3ccncc3)cc2C1=O 8.42%
C[C@H]1CN([C@@H](C)CO)C(=O)c2cc(C#CC3CCCC3)cnc2O[C@@H]1CN(C)C(=O)Cc1ccccn1 3.4%
O=C(CC1CC1)Nc1ccc2c(c1)[C@@H]1C[C@@H](CC(=O)NC3CCCCC3)O[C@H](CO)[C@@H]1O2 -1.82%
CCN(CC)CCNc1ccc(Cl)cc1[N+](=O)[O-] 7.16%
CNC[C@H]1OCCCC[C@@H](C)Oc2ccc(NC(=O)c3ccccc3)cc2C(=O)N([C@@H](C)CO)C[C@H]1C 6.8%
C#CCOCCOCCOCCNc1nc(N2CCN(C(=O)[C@H](CO)n3cc([C@@H](N)C(C)C)nn3)CC2)nc(N2CCN(C(=O)[C@H](CCC(=O)O)n3cc([C@@H](N)[C@H](C)CC)nn3)CC2)n1 -7.97%

inhibition, active:
C[N+](C)(CCCCCC[N+](C)(C)CCCN1C(=O)c2cccc3cccc(c23)C1=O)CCCN1C(=O)c2cccc3cccc(c23)C1=O 115%
CN1CCN(CCCNC(=O)c2cc3c(=O)oc4ccccc4c3s2)CC1 55.7%
CC1CCc2sc3nc(N4CCN(CCO)CC4)n4ncnc4c3c2C1 (configuration not stated) 53.7%
Cc1cc(C)c2nc3nc(C)cc(C)c3c(N)c2c1 96%
CCn1c(=N)c(C(=O)NCCCOC)cc2c(=O)n3cccc(C)c3nc21 50.9%
CCCCCCCCCCOC(=O)Cn1c(COc2ccc(C)cc2)[n+](C)c2ccccc21 50.3%
Cc1nc2ccccc2c2oc(C(=O)NCCCN3CCC(C)CC3)cc12 55.2%
O=C1c2ccccc2C(=O)c2c1cccc2N1CCN(CCO)CC1 84.2%
COc1ccc(CN(C)C[C@@H]2Oc3ccc(NC(=O)Nc4ccc(OC)cc4)cc3C(=O)N([C@H](C)CO)C[C@H]2C)cc1 67.3%
